From PubChem BioAssay (Tox21)
Inconclusive results are not listed. Entries that show only a call come without a potency. Values without a mark were called inactive. Calls of active or inactive are those of the source. Calls follow the shape of the dose curve; as a rule, active = well fitted cell-killing curve with a large enough effect in the repeat runs (not every such curve was filed as active); inconclusive = weak or mixed curves, or effect the other way; inactive = no such curve, though single readings can be large or run the other way.

Test: qHTS assay to identify small molecule antagonists of the estrogen related receptor signaling pathway with the pleiotropic PPARgamma coactivator (PGC) from Tox21 10K library - cell viability counter screen (AID 1224840); also: nearly all actives have a fitted effect of over 40% in size
Conditions: PGC/ERR reporter cells viability, CellTiter-Fluor, 17.5 h; series mostly up to 92.4 µM
Excerpt: National Center for Advancing Translational Sciences [NCATS]
NIH Chemical Genomics Center [NCGC]
U.S. Environmental Protection Agency [EPA]
National Institutes of Environmental Health Sciences [NIEHS]
National Toxicology Program [NTP]
U.S. Food and Drug Administration [FDA]
Estrogen related receptors (ERRs), the first orphan nuclear receptors discovered, play an important role in the control of cellular energy metabolism. ERRs are required for high-energy production in response to the environmental challenges. The pleiotropic PPARgamma coactivator (PGC) is a major partner of ERR and a key regulator in energy homeostasis. Together they have been implicated in the etiology of metabolic disorders such as Type 2 diabetes and metabolic syndrome. ERR-alpha was also identified as an adverse marker for breast cancer progression; ERR-alpha-positive tumors have a poor prognosis. To screen and to identify environmental compounds that perturb the ERR and PGC/ERR signaling pathways could provide valuable information for potential therapeutic or preventive measures in the treatment of metabolic disease. To differentiate true PGC/ERR antagonists or agonist from cytotoxic substances, the assay is multiplexed with cell viability assay.
Tox21 Assay Protocol Summary:
The PGC/ERR cells were dispensed at 2,000 cells/5 ul/well in 1536-well white plates using a Multidrop dispenser. After the assay plates were incubated at a 37 C/5% CO2 incubator for 6 hours, 23 nL of compounds dissolved in DMSO, positive and negative controls or DMSO only was transferred to the assay plate by a pin tool. The plates were incubated at 37 C for 17.5 hours. 1 ul/well of CellTiter-Fluor reagent was added into the assay plates using a Flying Reagent Dispenser. After 30-minute incubation at 37 C/5% CO2, the fluorescence intensity in the plates was measured using a ViewLux plate reader.

| Structure (SMILES) | Potency | viability change, negative = cytotoxic |
| --- | --- | --- |
| Clc1ccc(C(Cl)(Cl)Cl)cn1 | inactive |  |
| CCC(=O)OC1(c2ccccc2)CCN(C)CC1 | inactive |  |
| O=C(O)C(Br)(Br)Br | inactive |  |
| CCC1(CC)C(=O)C=CNC1=O | inactive |  |
| CCN(CC)CCOC(=O)C(O)(c1ccccc1)c1ccccc1 | inactive |  |
| O=C(O)CBr | inactive |  |
| C[C@H](N)C(=O)c1ccccc1 | inactive |  |
| CC[C@H](O)C(C[C@H](C)N(C)C)(c1ccccc1)c1ccccc1 | inactive |  |
| CON(C)C(=O)Nc1ccc(Br)c(Cl)c1 | inactive |  |
| Cc1cccc2sc3nncn3c12 | inactive |  |
| CC(=O)CN(CC(C)=O)N=O | inactive |  |
| BrCc1ccc(Br)cc1 | inactive |  |
| C=CCC1(C(C)CC)C(=O)NC(=O)NC1=O (stereo not given) | inactive |  |
| NNC(N)=O | inactive |  |
| CCCCCCC(=O)CCCCCC/C=C/C[C@@H](O)[C@H](O)[C@@](N)(CO)C(=O)O |  | 12.4% [at 19 µM] |
| Cc1cc(OC(=O)N(C)C)nn1C(=O)N(C)C | inactive |  |
| CCOC(=O)c1ncn2c1CN(C)C(=O)c1c(I)cccc1-2 | inactive |  |
| O=C(Cl)OCc1ccccc1 | inactive |  |
| CCOC(=O)CC(SP(=S)(OC)OC)C(=O)OCC (stereo not given) | inactive |  |
| Cc1ccc2cc(C)ccc2c1 | inactive |  |

| Structure (SMILES) | Potency | viability change, negative = cytotoxic |
| --- | --- | --- |
| BrCC1CO1 (stereo not given) | inactive |  |
| CC(C)(N)Cc1ccccc1Cl | inactive |  |
| Brc1c(Br)c(Br)c(Br)c(Br)c1Br |  | -4.4% [at 8.39 µM] |
| O=C(O)C(F)(F)C(F)(F)C(F)(F)C(F)(F)C(F)(F)C(F)(F)F | inactive |  |
| COc1ccc2c(C(=O)c3ccc(Cl)cc3)c(C)n(CC(=O)O)c2c1 | inactive |  |
| CC(O)CCl (stereo not given) | inactive |  |
| C[N+]1(C)CCCCC1 | inactive |  |
| CC(=O)OCC1=C(C(=O)O)N2C(=O)[C@@H](N)[C@H]2SC1 |  | 9.03% [at 19 µM] |
| CNC(=O)NC(O)C(Cl)(Cl)Cl (stereo not given) | inactive |  |
| CC(C)c1ccc(O)cc1 | inactive |  |
| C=C(Cl)CCl | inactive |  |
| CNC(=O)O/N=C(/CSC)C(C)(C)C | inactive |  |
| COc1ccc(CN2CCNCC2)c(OC)c1OC | inactive |  |
| CNC(=O)Oc1cc(C)c(N(C)C)c(C)c1 | inactive |  |
| COc1cc(CCN)cc(OC)c1OC | inactive |  |
| O=C(Cl)C(Cl)Cl | inactive |  |
| Cl/C=C/CCl | inactive |  |
| COC[C@@H](NC(C)=O)C(=O)NCc1ccccc1 | inactive |  |
| COP(=O)(O)OC | inactive |  |
| O=c1[nH]c2ccccc2o1 | inactive |  |
